Data from PubChem BioAssay.

Assay: growth modulation of vineyard yeast isolate – strain RM11-1a, OD600, basal, 24 h, primary screen (AID 1177);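 further: cultures grown under basal conditions with no added stressor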
Conditions: S. cerevisiae RM11-1a growth, OD600, 24 h; higher = more signal, called active from +8 up or from −8 down
Further: test concentration not given here.

z-score, inactive:
CCOC(=O)CCN1C(=O)[C@H]2[C@H]3[C@H](O)[C@H](O)CC(=NNC(=O)OCC)[C@H]3CC[C@H]2C1=O 0.235, CC(=O)OC[C@H]1O[C@@H](ON=C2[C@H]3CCn4c(=O)n(-c5ccccc5)c(=O)n4[C@H]3[C@H](O)[C@@H]3O[C@H]23)[C@H](OC(C)=O)[C@@H](OC(C)=O)[C@@H]1OC(C)=O -0.184, CCOC(=O)[C@H](CC(C)C)NC(=O)CCC1CC(OC(=O)NCc2ccc3c(c2)OCO3)CC2(CCCC(COC(=O)NCCOC)O2)O1 (some centres not stated) 0.418, O=C1C[C@@H](O)[C@@H](O)[C@@H]2[C@@H]3C(=O)N(c4ccc(F)cc4F)C(=O)[C@@H]3CC[C@H]12 -0.304, CCOC(=O)CCN1C(=O)[C@H]2[C@@H]3C(=CC[C@H]2C1=O)C(=O)[C@H]1O[C@H]1[C@H]3O -0.548, O=C1CCCC=C1C(O)C1CCCCC1 (configuration not stated) -0.647, CCN1C(=O)[C@H]2[C@H]3[C@H](O)[C@H](O)CC(=NOC[C@@H](O)[C@H]4O[C@@H]5OC(C)(C)O[C@@H]5[C@H]4O)[C@@H]3CC[C@H]2C1=O -0.0223, COc1ccc(COC(=O)NN=C2C[C@@H](O)[C@@H](O)[C@@H]3[C@@H]4C(=O)N(Cc5ccccc5)C(=O)[C@@H]4CC[C@@H]23)cc1 0.325, C[C@H]1CC[C@H]2C(=O)OC(COc3ccc(C(C)(C)C)cc3)CN2[C@@H]1c1ccc(Br)cc1 (some centres not stated) -0.249, COCCNC(=O)OCC1CCCC2(CC(OC(=O)NCc3cccc4ccccc34)CC(CCC(=O)N[C@@H](C)C(=O)OC)O2)O1 (some centres not stated) 1.36, CC(C)CON=C1[C@H]2CCn3c(=O)n(C)c(=O)n3[C@H]2[C@H](O)[C@@H]2O[C@H]12 -0.353, CO[C@H]1COC(=O)[C@H](CCSC)NC(=O)CC=C[C@@H](C)[C@H](OC)COC(=O)[C@@H](OCc2ccccc2)C=C[C@@H]1C -0.208, CC(CCN1CCCCc2nc(C)c(C)cc21)=NOC[C@@H](O)[C@H]1O[C@@H]2OC(C)(C)O[C@@H]2[C@H]1O -0.382, CC(C)(C)N1C(=O)[C@H]2[C@H]3[C@H](O)[C@H](O)CC(=NOC[C@@H](O)COCc4ccco4)[C@@H]3CC[C@H]2C1=O -0.0396, C=CC[C@@H]1C=C[C@H](ON=C2C[C@@H](O)[C@@H](O)[C@@H]3[C@@H]4C(=O)N(CC)C(=O)[C@@H]4CC[C@@H]23)[C@@H](CO)O1 -0.466, CCOC(=O)NN=C1C[C@@H](O)[C@@H](O)[C@@H]2[C@@H]3C(=O)N(CC)C(=O)[C@@H]3CC[C@H]12 0.355

Assay: growth of efflux-deficient E. coli DRC39 – strain DRC39, OD650, 24 h, E. coli filamentation inducers, primary screen (AID 1178);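 further: growth measured as culture turbidity by optical density at 650 nm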
Conditions: E. coli DRC39 acrAB, higher = more signal, called active from +8 up or from −8 down

z-score, inactive:
COC(=O)[C@H](C)NC(=O)CCC1CC(OC(=O)NCc2cccc3ccccc23)CC2(CCCC(COC(=O)NCCc3ccccc3OC)O2)O1 (some centres not stated) 0.642, CO[C@@H](C(C)C)[C@@H](C)C1OC(=O)CC1O (some centres not stated) 0.284, COc1ccc(COC(=O)NN=C2C[C@@H](O)[C@@H](O)[C@@H]3[C@@H]4C(=O)N(C[C@@H]5CCCO5)C(=O)[C@@H]4CC[C@H]23)cc1 0.16, COC(=O)[C@H](C)NC(=O)CCC1CC(OC(=O)NCCc2ccc(F)cc2)CC2(CCCC(COC(=O)NCCc3ccccc3OC)O2)O1 (some centres not stated) 0.636, CON=C(C)CCN1CCCCc2nc(C)c(C)cc21 0.852, CC(C)C(=O)N[C@H]1CCCN1C(=O)C=Cc1ccccc1 -0.0435, C#CCCCON=C1C[C@@H](O)[C@@H](O)[C@@H]2[C@@H]3C(=O)N(C[C@@H]4CCCO4)C(=O)[C@@H]3CC[C@@H]12 0.534, COc1ccc(COC(=O)NN=C2C[C@@H](O)[C@@H](O)[C@@H]3[C@@H]4C(=O)N(C5CCCCC5)C(=O)[C@@H]4CC[C@@H]23)cc1 -0.697, CCOC(=O)[C@H](CC(C)C)NC(=O)CCC1CC(OC(=O)NCc2ccc3c(c2)OCO3)CC2(CCCC(COC(=O)NCCc3ccc(Cl)cc3)O2)O1 (some centres not stated) 0.337, CC(CCC(=O)OC[C@H]1O[C@H](C#Cc2ccccc2)C=C[C@@H]1Oc1ccc(C)cc1)=NO[C@@H](C)c1cc(-c2c(C)cc(C)cc2C)no1 -0.135, COC(=O)[C@H](C)NC(=O)CC=C[C@@H](C)[C@@H]1C=C[C@H](O)[C@@H](CO)O1 0.64, C[C@H]1CC[C@@H](C(=O)O)N[C@@H]1c1cccc(N2CCCC2=O)c1 0.968, CO[C@@H]1[C@H](O)CO[C@H]1C=Cc1ccccc1 -0.442, COC(=O)[C@H](C)NC(=O)CCC1CC(OC(=O)NCCc2ccc(F)cc2)CC2(CCCC(COC(=O)NCc3ccccc3)O2)O1 (some centres not stated) 0.0734, CC(C)CON=C1C[C@@H](O)[C@@H](O)[C@@H]2[C@@H]3C(=O)N(c4ccc(F)cc4F)C(=O)[C@@H]3CC[C@@H]12 1.01, O=C1C=C[C@@H](O)[C@@H]2[C@@H]3C(=O)N(Cc4ccc5c(c4)OCO5)C(=O)[C@@H]3CC[C@@H]12 0.207, CC[C@@H](c1ccccc1)n1c(=O)n2n(c1=O)[C@H]1[C@H](O)[C@@H]3O[C@@H]3C(=NOCc3ccccc3)[C@H]1CC2 -0.527, CC(=O)OC[C@H]1O[C@H](CC=NOC[C@@H](O)COCc2ccco2)C=C[C@@H]1OC(C)=O 0.574, C[C@H]1C=CCC(=O)OC[C@H](C)C(=O)N2CCC[C@H]2C(=O)OC1 0.0678, CC(C)CON=C1C[C@@H](O)[C@@H](O)[C@@H]2[C@@H]3C(=O)N(Cc4ccc5c(c4)OCO5)C(=O)[C@@H]3CC[C@@H]12 0.146, CCOC(=O)CCN1C(=O)[C@H]2[C@H]3[C@H](O)[C@H](O)CC(=NNC(=O)OCC)[C@H]3CC[C@H]2C1=O -0.216, CC(=O)OC[C@H]1O[C@@H](ON=C2[C@H]3CCn4c(=O)n(-c5ccccc5)c(=O)n4[C@H]3[C@H](O)[C@@H]3O[C@H]23)[C@H](OC(C)=O)[C@@H](OC(C)=O)[C@@H]1OC(C)=O 0.435, CCOC(=O)[C@H](CC(C)C)NC(=O)CCC1CC(OC(=O)NCc2ccc3c(c2)OCO3)CC2(CCCC(COC(=O)NCCOC)O2)O1 (some centres not stated) 0.214, O=C1C[C@@H](O)[C@@H](O)[C@@H]2[C@@H]3C(=O)N(c4ccc(F)cc4F)C(=O)[C@@H]3CC[C@H]12 -0.297, CCOC(=O)CCN1C(=O)[C@H]2[C@@H]3C(=CC[C@H]2C1=O)C(=O)[C@H]1O[C@H]1[C@H]3O -0.254, O=C1CCCC=C1C(O)C1CCCCC1 (configuration not stated) 0.342, CCN1C(=O)[C@H]2[C@H]3[C@H](O)[C@H](O)CC(=NOC[C@@H](O)[C@H]4O[C@@H]5OC(C)(C)O[C@@H]5[C@H]4O)[C@@H]3CC[C@H]2C1=O 0.74, COc1ccc(COC(=O)NN=C2C[C@@H](O)[C@@H](O)[C@@H]3[C@@H]4C(=O)N(Cc5ccccc5)C(=O)[C@@H]4CC[C@@H]23)cc1 0.918, C[C@H]1CC[C@H]2C(=O)OC(COc3ccc(C(C)(C)C)cc3)CN2[C@@H]1c1ccc(Br)cc1 (some centres not stated) 1.22, COCCNC(=O)OCC1CCCC2(CC(OC(=O)NCc3cccc4ccccc34)CC(CCC(=O)N[C@@H](C)C(=O)OC)O2)O1 (some centres not stated) 0.17, CC(C)CON=C1[C@H]2CCn3c(=O)n(C)c(=O)n3[C@H]2[C@H](O)[C@@H]2O[C@H]12 -0.0374, CO[C@H]1COC(=O)[C@H](CCSC)NC(=O)CC=C[C@@H](C)[C@H](OC)COC(=O)[C@@H](OCc2ccccc2)C=C[C@@H]1C 0.345, CC(CCN1CCCCc2nc(C)c(C)cc21)=NOC[C@@H](O)[C@H]1O[C@@H]2OC(C)(C)O[C@@H]2[C@H]1O 0.78, CC(C)(C)N1C(=O)[C@H]2[C@H]3[C@H](O)[C@H](O)CC(=NOC[C@@H](O)COCc4ccco4)[C@@H]3CC[C@H]2C1=O -0.323, C=CC[C@@H]1C=C[C@H](ON=C2C[C@@H](O)[C@@H](O)[C@@H]3[C@@H]4C(=O)N(CC)C(=O)[C@@H]4CC[C@@H]23)[C@@H](CO)O1 -0.939, CCOC(=O)NN=C1C[C@@H](O)[C@@H](O)[C@@H]2[C@@H]3C(=O)N(CC)C(=O)[C@@H]3CC[C@H]12 0.334
